# Reference: PubChem BioAssay AID743279 (National Center for Advancing Translational Sciences (NCATS), 2014)
# Hit rate of the full screen: of about 360,000 compounds, about 17,000 (4.7%) were called active. Not shown: some 5% with an inconclusive outcome. The entries come from a sample that favours actives as a whole. Values without a mark were called inactive. No stated cut-off is given here; in the data, active means activity change below about -50%; inconclusive means mostly about -30% to -49%; inactive means weaker than that.
# Assay: qHTS for Inhibitors of Inflammasome Signaling: IL-1-beta AlphaLISA Primary Screen
# Settings: THP-1 LPS/ATP IL-1B secretion, 16 h, at 57.5 µM, stronger effect = lower value
# Text: Inflammasomes are a set of intracellular multi-protein complexes that enable autocatalytic activation of inflammatory caspases and drive the innate immune response to counter harmful agents. […] A qHTS assay, based on AlphaLISA technology, was developed to screen the Molecular Libraries Small Molecule Repository (MLSMR) to look for novel inflammasome inhibitors. The assay detects IL-1B using AlphaLISA anti-IL-1B acceptor and donor beads. A decreased emission signal, indicating reduced IL-1B secretion, is the desired outcome for this assay. NIH Chemical Genomics Center [NCGC] NIH Molecular Libraries Probe Centers Network [MLPCN] MLPCN Grant: MH095513 Assay Provider: Shyam Biswal Ph.D., Johns Hopkins University Immunity. 2012 Jul 27;37(1):85-95. PMID: 22819042 [2] Curr Pharm Des. 2012;18(16):2320-8. PMID: 22390695
# Three microliters containing 3000 THP-1 cells were dispensed into the wells of solid, white, tissue culture treated Greiner 1,536-well plates. Library compounds and positive control, Glyburide, were pin-transferred (23 nL) by a Kalypsys pin-tool equipped with a 1,536-pin array, resulting in final compound concentration ranges of 2.5 nM to 57.5 uM. After 1 hr of cell culture incubation (37 °C, 5% CO2), 1 microL of 1 microg/mL lipopolysaccharide (250 ng/mL, final) and 5 mM ATP (1.25 mM, final) were added to stimulate the cells. After 16 hr of cell culture incubation with the compounds, 1.5 uL of anti-IL-1B acceptor beads (6 ug/mL, final) and biotinylated antibody (0.6 nM, final) were added to the plate, followed by a 1 hr incubation at ambient temperature. To detect the secreted IL-1B, 1.5 uL of AlphaLISA SA-Donor beads (24 ug/mL, final) were added, followed by 30 min of incubation in the dark at ambient temperature. The AlphaLISA signal was read by a PerkinElmer EnVision plate reader with an ultrasensitive luminescence detector and 1536 Plate HTS AlphaScreen aperture (excitation of 680nm and emission of 615nm).
# On the % scale 0 is the no-effect control and ±100 the full control effect.
row,Compound,activity change
1,O=c1[nH]c(=S)n(C2CC2)c(O)c1/C=N/N1CCOCC1,33.5%
2,O=C(O)C1CSC(c2cccnc2)N1 (stereo not given),0%
3,COc1cc(C(=O)N2Cc3ccc(Br)cc3-n3nncc3C2)cc(OC)c1OC,-13.4%
4,CC1=CC(=Cc2sc3ccccc3[n+]2C)C=C(C)O1,-51.7% (active)
5,Cn1c(O)c(C(=Nc2ccc(F)cc2)c2ccccc2)c(=O)n(C)c1=O,3%
6,CCC1(CC(C)c2ccccc2)C(=O)NC(=O)NC1=O (stereo not given),-0.699%
7,CC(Cc1ccccc1)NC=O (stereo not given),16%
8,Cn1cc(C(=O)OCC(=O)N2CCCC2)c2ccccc21,-12.4%
9,Cc1cc(C)c2c(c1)NP(=S)(c1ccccc1)N2 (stereo not given),-11.4%
10,Cc1ccc(-n2c(C)cc(/C=C3\C(=O)NC(=O)N(C)C3=O)c2C)cc1C,-4.58%
11,CCNc1nc2[nH]c(=O)c3c(c2s1)OC(N)=C(C#N)C3c1cccs1 (stereo not given),-64% (active)
12,COc1ccc(-c2nc(CS(=O)CC(=O)N3CCC4(CC3)OCCO4)c(C)o2)cc1 (stereo not given),-1.15%
13,Cc1ncoc1C(=O)NCC1=C(c2cccc3ccccc23)C[C@@H]2CC[C@H]1N2Cc1ccco1,-7.11%
14,Cc1cc(C=C2C(=O)NC(=O)NC2=O)c(C)n1-c1ccncc1,-12.3%
15,O=C(c1cc2nc(-c3ccccc3)cc(-c3ccccc3)n2n1)N1CCC2(CC1)OCCO2,-87.9% (active)
16,O=C(CCNS(=O)(=O)c1ccccc1)Nc1ccc(Cl)cc1C(=O)c1ccccc1,-63% (active)
17,COc1ccc(C2C=C(C)Oc3c2c(=O)oc2ccccc32)cc1OC (stereo not given),7.28%
18,NCCc1ccc(S(=O)(=O)F)cc1,13%
19,c1cncc(CNC2=NCCC2)c1,34.2%
20,CCC(=O)c1ccc(OCC(=O)N2CCN(CC(=O)Nc3ccc(C)cc3)CC2)cc1,14.3%

row,Compound,activity change
1,O=C(c1ccccc1[N+](=O)[O-])N1CCC2(CC1)OCCO2,-4.53%
2,COC(=O)COc1cc(C)cc2oc(=O)c3c(c12)CCCC3,22.7%
3,CC1=C(C(=O)Nc2ccccc2)SCCO1,19.6%
4,O=C1NC(=O)N(c2ccccc2)C(=O)/C1=C/c1ccc([N+](=O)[O-])s1,-11.6%
5,CN(C)CC1Oc2ccccc2OC1(O)c1ccccc1 (stereo not given),-101% (active)
6,CCOC(=O)CC(SP1(=S)OCC2(CCCCO2)C(C2CCCCO2)O1)C(=O)OCC (stereo not given),17.2%
7,CN1CCN(/N=C/c2c[nH]c3ccccc23)CC1,7.92%
8,COC(=O)CN(CCCl)P1(=O)OCCCN1CCCl (stereo not given),41.8%
9,CCC(C)(O)C(=O)OC1C(=O)OC2CC3C(C)=CC(=O)C(O)C3(C)C3C4(O)OCC23C1C(C)C4O (stereo not given),-100% (active)
10,CC12CCC(O)CC1CCC1C2CCC2(C)C(C(=O)CC(O)C(F)(F)F)CCC12 (stereo not given),15.6%
11,c1cc2c(c(NC3=NCCCS3)c1)CCCC2,-2.25%
12,Nc1ccc(Cc2ccc(N)c(Cl)c2)cc1Cl,-24.6%
13,COC(=O)C1=C(c2ccc(F)cc2OCc2ccccc2)C[C@@H]2CC[C@H]1N2C(=O)NCc1ccc(Cl)cc1,-55.3% (active)
14,CCCCCCCCCCCCn1ccc(=N)cc1,-100% (active)
15,CC(Cc1ccccc1)NCCC(c1ccccc1)c1ccccc1 (stereo not given),-64.4% (active)
16,COc1ccc(-c2nn(CCC#N)cc2C(=O)O)cc1,10.5%
17,CN1CCN(C(=S)SCC(=O)Nc2ccc(Cl)cc2C(=O)c2ccccc2)CC1,-88% (active)
18,CC1([N+](=O)[O-])COP(=O)(Nc2ccc(F)cc2)OC1 (stereo not given),15.6%
19,CC(=CCOc1ccc2ccc(=O)oc2c1)C1=CC(=O)C(C)(C)O1,-91.3% (active)
20,CC(=O)C1(O)CCC2C3CCC4=C(Cl)C(=O)CCC4(C)C3CCC21C (stereo not given),-20.8%

row,Compound,activity change
1,CC1CCC(N(C)C2CCN(C)CC2)CC1 (stereo not given),0%
2,COc1ccc(CCn2c(O)c(C=NCCCn3ccnc3)c(=O)[nH]c2=O)cc1OC,43.4%
3,CC1CC=CCC12C(=O)NC(=S)NC2=O (stereo not given),5.3%
4,CCC1(C)CC(CCNCc2ccc(N(C)C)cc2)(c2ccc(F)cc2)CCO1 (stereo not given),-72.1% (active)
5,CCOP(=S)(OCC)SCOC(=O)NCC(=O)OC,0.573%
6,COc1ccccc1N=Nc1c(O)[nH]c(=S)[nH]c1=O,56.6%
7,CCC/C(=N\O)c1c[nH]c2ccccc12,23.8%
8,CCOC(=O)c1cccc(C2=C(CNC(=O)c3ccncc3)[C@H]3CC[C@@H](C2)N3Cc2ccccc2)c1,41.7%
9,Clc1ccc2nc3c(c(-c4ccccc4)c2c1)CNCC3,-57% (active)
10,C[C@H]1CN([C@@H](C)CO)C(=O)CCCn2nncc2CO[C@H]1CN(C)C(=O)Oc1ccccc1,16.8%
11,OC1/C(=C/c2ccc(C(F)(F)F)cc2)N2CCC1CC2 (stereo not given),22.5%
12,O=c1[nH]c2ccccc2n1C1CCN(C(c2ccccc2)c2nnnn2Cc2ccccc2)CC1 (stereo not given),-56.7% (active)
13,Cc1ccc(C(C)C)c(OCC(=O)N2CCN(CC(=O)N3CCOCC3)CC2)c1,-9.54%
14,CC(C)(C)[C@]1(O)C[C@@H]2OC(=O)C[C@@]23C(=O)O[C@@H]2OC(=O)[C@H](O)[C@]213,-4.02%
15,c1ccc(N2Cc3ccccc3-n3nncc3C2)nc1,12.3%
16,CC(C)c1ccc(OCC(=O)N2CCCN(C)CC2)cc1,-17.5%
17,COc1ccc(CNCCc2c[nH]c3ccccc23)cc1OC,-24.9%
18,O=c1c2ccccc2nc(CBr)n1-c1ccc(Cl)cc1,-7.74%
19,COC(=O)C1=C(c2ccc(OCc3ccccc3)cc2)C[C@@H]2CC[C@H]1N2C(=O)NCc1ccc(Cl)cc1,4.2%
20,N#CC1=C(N)Oc2c(c(=O)oc3ccccc23)C1c1ccccc1OC(=O)c1cccs1 (stereo not given),-86.1% (active)
